Measurements reported in PubChem BioAssay (NCATS).
Records with an inconclusive call do not appear. Calls of active or inactive are those of the source. Calls follow the shape of the dose curve; as a rule, active = well fitted curve in the direction sought with a large enough effect; inconclusive = small, poorly fitted or top-dose-only effect, or another doubt; inactive = no such curve, though single readings can be large; an effect the other way counts as inactive or inconclusive. Non-standard residues stand in square brackets, D forms with d. Residues, ends and D or L forms follow the SMILES beside them.

Columns and labels:
[1] = BET inhibitor-based combinations targeting novel dependencies in MECOM-rearranged (r) AML: OCI-AML3 cell line (AID 2202232); conditions: Potency: OCI-AML3 viability; also: nearly all actives have a fitted effect of over 35% in size;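 as to viability (% of control): series mostly up to about 46 µM; plate controls were DMSO vehicle wells for no effect and wells without cells for full effect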
How it was run: (§1)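 Readout: CellTiter-Glo luminescence. Exposure: 48 h, 11 concentrations, 500 cells/well. Metric: AUC and within-line Z-AUC after DMSO/empty-well normalization.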

[2] = BET inhibitor-based combinations targeting novel dependencies in MECOM-rearranged (r) AML: MV-4-11 cell line (AID 2202233); also: nearly all actives have a fitted effect of over 45% in size;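 as to viability, % of control: plate controls were DMSO for no effect and blank wells for full effect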
How it was run: (§2)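 Seeding density was 500 cells/well, and drug exposure lasted 48 hr under standard culture conditions. Read-out used CellTiter-Glo reagent with a 15 min room-temperature incubation before luminescence measurement; AUC and Z-AUC summarize the normalized responses.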

[3] = BET inhibitor-based combinations targeting novel dependencies in MECOM-rearranged (r) AML: HNT-34 cell line (AID 2202234); also: nearly all actives have a fitted effect of over 35% in size;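 as to viability (% of control): plate controls were vehicle wells for no effect and cell-free wells for full effect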
How it was run: as §2

[4] = BET inhibitor-based combinations targeting novel dependencies in MECOM-rearranged (r) AML: UCSD-AML1 cell line (AID 2202235); also: nearly all actives have a fitted effect of over 40% in size;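 as to viability (% of control): series mostly up to about 46 µM; plate controls were DMSO vehicle wells for no effect and blank wells for full effect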
How it was run: as §2

[5] = BET inhibitor-based combinations targeting novel dependencies in MECOM-rearranged (r) AML: AML-191 cell line (AID 2202236; also: nearly all actives have a fitted effect of over 35% in size;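 as to viability (% of control): plate controls were vehicle wells for no effect and wells without cells for full effect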)
How it was run: as §1

[6] = BET inhibitor-based combinations targeting novel dependencies in MECOM-rearranged (r) AML: AML-194 cell line (AID 2202237; also: nearly all actives have a fitted effect of over 40% in size;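 as to viability (% of control): plate controls were vehicle wells for no effect and wells without cells for full effect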)
How it was run: as §1
Potency is read from the fitted curve at half-maximal effect.

O=C(NC[C@H](O)CO)c1ccncc1Nc1ccc(I)cc1F
active: Potency [1] 0.0332 µM | Potency [2] 5.9 µM | Potency [3] 0.468 µM | Potency [4] 372 nM | Potency [5] 0.525 µM

N#Cc1ccc(-c2c(-c3ncn[nH]3)sc(N3CCOCC3)c2C#N)c(F)c1
active: Potency [1] 5.9 µM | Potency [2] 5.9 µM | Potency [3] 10.5 µM | Potency [6] 3.32 µM

COc1cc(C)[nH]c(=O)c1CN1CCc2c(Cl)cc([C@H](OC)C3COC3)c(Cl)c2C1=O
inactive: Potency [1] | Potency [2] | Potency [3] | Potency [4] | Potency [5] | Potency [6]

COc1ccc2c(c1)CC[C@@H]1[C@@H]2CC[C@]2(C)[C@@H](NCCCCCCN3C(=O)C=CC3=O)CC[C@@H]12
inactive: Potency [1] | Potency [2] | Potency [3] | Potency [4] | Potency [5] | Potency [6]

CCCN(CCC)C(=O)C1=Cc2ccc(-c3ccc(C(=O)N4CCCC4)cc3)cc2N=C(N)C1
active: Potency [1] 16.6 µM | Potency [2] 16.6 µM | Potency [3] 18.6 µM | Potency [5] 18.6 µM | Potency [6] 26.3 µM
inactive: Potency [4]

O=c1c(-c2ccc(O)cc2)coc2c([C@@H]3O[C@H](CO)[C@@H](O)[C@H](O)[C@H]3O)c(O)ccc12
inactive: Potency [1] | Potency [2] | Potency [3] | Potency [4] | Potency [5] | Potency [6]

N#CCC1(n2cc(-c3ncnc4[nH]ccc34)cn2)CN(C2CCN(C(=O)c3ccnc(C(F)(F)F)c3F)CC2)C1
active: Potency [1] 1.66 µM | Potency [2] 16.6 µM | Potency [4] 3720 nM

CC(C)(O)CNc1ncc(-c2ccnc(Nc3ccncc3)n2)c(CC2CC2)n1
active: Potency [1] 18.6 µM | Potency [2] 5.9 µM | Potency [3] 9.34 µM | Potency [4] 14800 nM | Potency [5] 13.2 µM | Potency [6] 16.6 µM

COc1cc(OC)cc(N2CCN(C(=O)Nc3nc4cc(F)ccc4nc3OC)CC2)c1
active: Potency [1] 1.05 µM | Potency [2] 0.934 µM | Potency [3] 0.833 µM | Potency [5] 0.934 µM | Potency [6] 1.05 µM

C=C1CC[C@@H]2[C@](C)(CO)[C@H](O)CC[C@@]2(C)[C@@H]1C/C=C1/C(=O)OC[C@H]1O
active: Potency [1] 3.72 µM | Potency [2] 2.95 µM | Potency [3] 5.25 µM | Potency [4] 10500 nM | Potency [5] 5.9 µM | Potency [6] 9.34 µM

COc1cc(C(N)=O)ccc1NC(=O)[C@@H]1N[C@@H](CC(C)(C)C)[C@@]2(C(=O)Nc3cc(Cl)ccc32)[C@H]1c1cccc(Cl)c1F
active: Potency [1] 0.934 µM | Potency [2] 0.0934 µM | Potency [3] 0.148 µM | Potency [4] 209 nM | Potency [5] 0.468 µM | Potency [6] 0.59 µM

CCC(=C/[C@H](C)C/C=C/C(C)=C/[C@@H](C)C(=O)[C@@H](C)[C@H](O)[C@@H](C)C/C(C)=C/C(=O)O)/C=C/[C@@H]1OC(=O)C=C[C@@H]1C
active: Potency [1] 0.0042 µM | Potency [2] 0.003 µM | Potency [3] 0.0037 µM | Potency [4] 3.3 nM | Potency [5] 0.003 µM | Potency [6] 0.0019 µM

COc1ccnc2[nH]cc(C(=O)C(=O)N3CCN(C(=O)c4ccccc4)C[C@H]3C)c12
inactive: Potency [1] | Potency [2] | Potency [3] | Potency [4] | Potency [5] | Potency [6]

C[C@@H]1Cc2c([nH]c3ccccc23)[C@@H](c2c(F)cc(/C=C/C(=O)O)cc2F)N1CC(C)(C)F
inactive: Potency [1] | Potency [2] | Potency [3] | Potency [4] | Potency [5] | Potency [6]

C[C@]12CCCN1CC1=NNC(=O)c3cc(F)cc4[nH]c2c1c34
active: Potency [1] 20.9 µM | Potency [2] 2.63 µM | Potency [3] 5.9 µM | Potency [5] 18.6 µM

CCN(CC)C(=S)SSC(=S)N(CC)CC
active: Potency [1] 0.332 µM | Potency [2] 0.263 µM | Potency [3] 0.332 µM | Potency [6] 0.296 µM

C/C=C/C/C=C/CCC(=O)[C@H]1O[C@H]1C(N)=O
active: Potency [1] 11.8 µM | Potency [2] 20.9 µM | Potency [3] 14.8 µM | Potency [6] 26.3 µM

OC1CCC(Oc2cccc3cnc(Nc4ccc5nc[nH]c5c4)nc23)CC1 (stereo unspecified)
active: Potency [1] 1.48 µM | Potency [2] 0.0525 µM | Potency [3] 0.934 µM | Potency [4] 934 nM | Potency [5] 0.833 µM | Potency [6] 1.32 µM

O=C(O)C[C@H]1CCc2c1[nH]c1ccc(OCc3ccc(C4CCCC4)c(C(F)(F)F)c3)cc21
active: Potency [1] 13.2 µM | Potency [2] 5.9 µM
inactive: Potency [4]

COC1CCC(N2C(=O)CNc3ncc(-c4ccc(C(C)(C)O)nc4)nc32)CC1 (stereo unspecified)
active: Potency [1] 5.25 µM | Potency [2] 3.72 µM | Potency [3] 2.35 µM | Potency [4] 525 nM | Potency [5] 5.9 µM | Potency [6] 1.66 µM

C=CCNc1c(O)cc2c(O)c1C[C@@H](C)C[C@H](OC)[C@H](O)[C@@H](C)/C=C(/C)[C@H](OC(N)=O)[C@@H](OC)/C=C\C=C(\C)C(=O)N2
active: Potency [1] 0.742 µM | Potency [2] 0.148 µM | Potency [3] 4.17 µM | Potency [4] 1320 nM | Potency [5] 5.9 µM | Potency [6] 3.32 µM

O=C(NC1CC1)c1cccc(-c2ccc3c(NC(=O)C4CC4)n[nH]c3c2)c1
active: Potency [1] 10.5 µM | Potency [2] 8.33 µM | Potency [3] 3.32 µM | Potency [4] 4680 nM | Potency [5] 2.95 µM | Potency [6] 4.68 µM

COc1cc2c(NC3CCN(C)CC3)nc(N3CCCN(C)CC3)nc2cc1OCCCN(C)C
inactive: Potency [1] | Potency [2] | Potency [3] | Potency [5] | Potency [6]

CCS(=O)(=O)Nc1ccc2[nH]c(O)c(C(=Nc3ccc(CN4CCCCC4)cc3)c3ccccc3)c2c1
active: Potency [1] 0.235 µM | Potency [2] 0.0295 µM | Potency [3] 0.148 µM | Potency [4] 833 nM | Potency [5] 0.0661 µM | Potency [6] 0.0934 µM

N#C/C(=C1/Nc2ccccc2S1)c1ccnc(OCc2ccc(CN3CCOCC3)cc2)n1
active: Potency [1] 14.8 µM | Potency [2] 16.6 µM | Potency [3] 16.6 µM | Potency [6] 20.9 µM

CC(C)C[C@@H]1NC(=O)[C@@H](C(C)C)NC(=O)[C@@H]2CCCN2C(=O)[C@@H](CC(=O)O)NC(=O)[C@@H](Cc2c[nH]c3ccccc23)NC1=O (cyclo(L[dW][dD]P[dV]))
inactive: Potency [1] | Potency [2] | Potency [3] | Potency [5] | Potency [6]

COc1ccc2[nH]c3c(c2c1)CCN[C@]31CS[C@@H]2c3c(OC(C)=O)c(C)c4c(c3[C@H](COC1=O)N1[C@@H]2[C@H]2c3c(cc(C)c(OC)c3O)C[C@@H]([C@@H]1O)N2C)OCO4
active: Potency [1] 0.0034 µM | Potency [2] 0.0019 µM | Potency [3] 0.0034 µM | Potency [4] 3.8 nM | Potency [5] 0.0048 µM | Potency [6] 0.0038 µM

C=CCN(/C=C1\C(=O)O[C@@H](COC)[C@]2(C)C1=C(O)C(=O)C1=C2[C@@H](OC(C)=O)C[C@]2(C)C(=O)CC[C@H]12)CC=C
active: Potency [2] 20.9 µM | Potency [3] 20.9 µM | Potency [5] 20.9 µM | Potency [6] 18.6 µM
inactive: Potency [1]

CN[C@@H]1[C@@H](O)[C@@H](O[C@@H]2[C@@H](O)[C@H](O[C@H]3O[C@H](CN)[C@@H](O)[C@H](O)[C@H]3O)[C@@H](N)C[C@H]2NC(=O)C(O)CN)OC[C@]1(C)O (stereo partly specified)
inactive: Potency [1] | Potency [2] | Potency [3] | Potency [5]

[O-][n+]1cccc(-c2nc3c(Cl)cccc3cc2[C@@H](Nc2ncnc3cccnc23)C(F)(F)F)c1
active: Potency [1] 5.25 µM | Potency [2] 8.33 µM | Potency [4] 6610 nM

C[C@@]12C(=O)OC(=O)[C@]1(C)[C@H]1CC[C@@H]2O1
active: Potency [1] 3.72 µM | Potency [2] 3.32 µM | Potency [3] 2.95 µM | Potency [6] 2.63 µM

COc1ccc(-c2oc3ncnc(N)c3c2-c2ccc(NC(=O)Nc3cc(C(F)(F)F)ccc3F)cc2)cc1
active: Potency [1] 10.5 µM | Potency [2] 0.372 µM | Potency [3] 7.42 µM | Potency [5] 8.33 µM | Potency [6] 7.42 µM

CCCCCN(C)CCC(O)(P(=O)(O)O)P(=O)(O)O
inactive: viability (% of control) [1] 118% [at 5.12 µM] | viability, % of control [2] 131% [at 5.12 µM] | viability (% of control) [3] 109% [at 5.12 µM] | viability (% of control) [4] 109% [at 5.12 µM] | viability (% of control) [5] 111% [at 5.12 µM] | viability (% of control) [6] 115% [at 5.12 µM]

C=CC(=O)N1CC[C@@H](Oc2nc(Nc3ccc(N4CCC(N5CCN(C)CC5)CC4)cc3)c(C(N)=O)nc2CC)C1
active: Potency [1] 4.56 µM | Potency [2] 0.102 µM | Potency [3] 7.23 µM | Potency [5] 4.07 µM | Potency [6] 6.45 µM

CCN(CC)CCNC(=O)c1c(C)[nH]c(/C=C2/C(=O)Nc3ccc(-c4csc(-c5ccccc5)n4)cc32)c1C
active: Potency [1] 18.6 µM | Potency [2] 1.18 µM | Potency [3] 26.3 µM | Potency [4] 9340 nM | Potency [5] 7.42 µM | Potency [6] 7.42 µM

CC(C)(C)C[C@H]1N[C@@H](C(=O)NC2CCC(O)CC2)[C@H](c2cccc(Cl)c2F)[C@@]12C(=O)Nc1cc(Cl)ccc12 (stereo partly specified)
active: Potency [1] 4.17 µM | Potency [2] 0.742 µM | Potency [3] 0.934 µM | Potency [6] 3.32 µM

CC(=O)c1ccc2c(c1)c1cc(C(C)=O)ccc1n2CCNC(C)C
active: Potency [1] 1.05 µM | Potency [2] 0.525 µM | Potency [3] 1.32 µM | Potency [4] 833 nM | Potency [5] 0.833 µM | Potency [6] 1.32 µM

CCC[C@@H]1C[C@@H](C(=O)N[C@@H]([C@H]2O[C@H](SC)[C@H](O)[C@@H](O)[C@H]2O)[C@H](C)Cl)N(C)C1
inactive: Potency [1] | Potency [2] | Potency [3] | Potency [4] | Potency [5] | Potency [6]

CC(C)(O)CS(=O)(=O)Nc1ccc2c(c1)CCN(C(=O)COc1cccnc1)C2
active: Potency [1] 0.0235 µM | Potency [2] 0.105 µM | Potency [3] 0.0661 µM | Potency [5] 0.0661 µM
inactive: Potency [6]

O=C(NO)c1cnc(NC2(c3ccccc3)CC2)nc1
active: Potency [1] 5.9 µM | Potency [2] 3.32 µM | Potency [3] 6.61 µM | Potency [5] 7.42 µM | Potency [6] 8.33 µM
